# Where “and” joins values, the source holds several entries; their conditions need not be identical. Identical values can stand only once. Results filed as inconclusive are left out. Where a call stands in place of a potency, no number is given. Calls of active or inactive are those of the source. Unless noted, calls follow the shape of the dose curve; as a rule, active = well fitted curve in the direction sought with a large enough effect; inconclusive = small, poorly fitted or top-dose-only effect, or another doubt; inactive = no such curve, though single readings can be large; an effect the other way counts as inactive or inconclusive.
# Experiments:
# [1] = Cell Viability - Jurkat (AID 426;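 active = dose-dependent loss of cell ATP signal giving a full or clear fitted curve, ranked by lower potency value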;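 also: potency is read from the fitted curve at half-maximal effect; cells exposed to compound for 40 hours at 37 °C before ATP read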); conditions: qHTS
# Outline: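 Cytotoxicity taken as drop in cellular ATP (CellTiter-Glo luminescence, 20 min room temperature) after 40 hr, 37C treatment of 5000 Jurkat Clone E6-1 cells per well; concentration-response fitted with Hill equation for AC50.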
# [2] = Cell Viability - Hek293 (AID 427;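 active = compounds whose dose-response curve shows a full or clear partial loss of cell viability, called from curve shape rather than a numeric limit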;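 also: potency is read from the fitted curve at half-maximal effect; cells exposed to compound for 40 hours at 37 °C before reading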); conditions: qHTS
# Outline: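 Luminescent ATP read-out (CellTiter-Glo, 20 min RT) after 40 hr compound exposure at 37 °C in complete medium. Signal normalized to DMSO (basal) and 100 uM tamoxifen (100% inhibition); concentration-response fitted with the standard Hill equation to give AC50.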
# [3] = Cell Viability - SK-N-SH (AID 435; calls by dose curve;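 also: potency is read from the fitted curve at half-maximal effect; compound exposure lasted 40 h at 37 °C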); conditions: SK-N-SH neuroblastoma cell viability qHTS
# Outline: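 CellTiter-Glo ATP luminescence, 20 min RT read; cells pre-plated 5 hr, compound 40 hr at 37 °C, 1500 cells/well, complete medium. Normalized DMSO = 0, 100 uM tamoxifen = 100% inhibition; Hill-fit AC50.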
# [4] = Cell Viability - SH-SY5Y (AID 544); conditions: SH-SY5Y neuroblastoma cell viability; viability change, negative = cytotoxic: at 92.2 µM (top of the series);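 also: cells exposed to compound for 40 hours; nearly all actives have a fitted effect of over 55% in size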; also: potency is read from the fitted curve at half-maximal effect
# Outline: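 Cytotoxicity measured via ATP-dependent luciferase luminescence (CellTiter-Glo) following 40 h, 37 °C exposure of 1500 SH-SY5Y cells per well. Concentration-response data were fitted with the standard Hill equation to give AC50.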
# [5] = MultiTox-Fluor Cytotoxicity Assay - LYMP1-002 - Dead Cells (AID 960); conditions: LYMP1-002 lymphoblastoid cells, dead-cell protease fluorescence; series mostly up to 46.1 µM; also: nearly all actives have a fitted effect of over 60% in size; also: potency is read from the fitted curve at half-maximal effect
# Outline: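 Dead-cell fluorescence (Ex/Em 485/520) after 16 h compound exposure at 37 C of LYMP1-002 lymphoblastoid cells in complete medium; AC50 by Hill equation, with data scaled between DMSO and 15 uM tetraoctylammonium bromide.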
# [6] = Cell Viability - LYMP2-015 (AID 971); conditions: LYMP2-015 lymphoblastoid cell viability; series mostly up to 92.2 µM; also: nearly all actives have a fitted effect of over 55% in size; also: potency is read from the fitted curve at half-maximal effect
# Outline: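 Cytotoxicity readout: decrease in intracellular ATP (CellTiter-Glo luminescence) in 2500 LYMP2-015 lymphoblastoid cells/well after 24 h compound exposure at 37 C. Concentration-response data fitted with the standard Hill equation to give AC50.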
# [7] = Cell Viability - LYMP2-010 (AID 981); conditions: LYMP2-010 lymphoblastoid cell viability, qHTS; series mostly up to 92.2 µM;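 also: cells exposed to compound for 24 hours at 37 °C; nearly all actives have a fitted effect of over 55% in size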; also: potency is read from the fitted curve at half-maximal effect
# Outline: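 CellTiter-Glo ATP luminescence measured cytotoxicity after 24 h compound exposure at 37 C. LYMP2-010 cells were seeded at 2500/well, with tetraoctylammonium bromide as control; concentration-response curves gave AC50 values by the Hill equation.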
# [8] = target: Vitamin D3 receptor (Homo sapiens) (UniProt P11473); test: qHTS assay for small molecule agonists of vitamin D receptor signaling (AID 588543; calls by dose curve; also: potency is read from the fitted curve at half-maximal effect); conditions: HEK293T VDR-UAS-bla, beta-lactamase ratio, 16 h; series mostly up to 76.8 µM
# Vitamin D3 receptor (Homo sapiens), sequence (P11473 whole entry, looked up): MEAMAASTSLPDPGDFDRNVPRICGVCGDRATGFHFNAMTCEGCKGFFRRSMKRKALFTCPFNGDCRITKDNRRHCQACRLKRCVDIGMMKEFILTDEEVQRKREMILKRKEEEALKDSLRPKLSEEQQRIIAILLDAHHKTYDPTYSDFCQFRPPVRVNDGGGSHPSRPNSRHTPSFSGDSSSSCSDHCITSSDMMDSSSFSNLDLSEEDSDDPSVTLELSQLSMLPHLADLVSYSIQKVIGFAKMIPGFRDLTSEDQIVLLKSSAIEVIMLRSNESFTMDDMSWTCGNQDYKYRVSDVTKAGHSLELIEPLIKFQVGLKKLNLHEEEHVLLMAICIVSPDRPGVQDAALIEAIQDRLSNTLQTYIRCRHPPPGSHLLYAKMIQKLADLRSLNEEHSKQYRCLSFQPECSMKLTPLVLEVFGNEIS
# Outline: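 β-lactamase reporter, VDR-UAS-bla HEK293T, agonist mode. Cells plated 5 h at 37 °C, compound titration 16 h at 37 °C, CCF4 dye 2 h RT, ratio 460/530 nm. Hill fit → EC50, efficacy vs 50 nM 1α,25-(OH)2D3.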
# [9] = qHTS assay for small molecule agonists of retinoid X receptor alpha signaling (AID 588544); conditions: HEK293T RXRa-UAS-bla, beta-lactamase reporter, 18 h; 530 nm emission
# [10] = target: Thyroid hormone receptor beta (Homo sapiens) (UniProt P10828); test: qHTS assay for small molecule agonists of thyroid hormone receptor beta signaling (AID 588545; calls by dose curve; also: potency is read from the fitted curve at half-maximal effect); conditions: TR-UAS-bla GripTite HEK 293, beta-lactamase ratio, agonist mode, 18 h; series mostly up to 76.7 µM
# Thyroid hormone receptor beta (Homo sapiens), sequence (P10828 whole entry, looked up): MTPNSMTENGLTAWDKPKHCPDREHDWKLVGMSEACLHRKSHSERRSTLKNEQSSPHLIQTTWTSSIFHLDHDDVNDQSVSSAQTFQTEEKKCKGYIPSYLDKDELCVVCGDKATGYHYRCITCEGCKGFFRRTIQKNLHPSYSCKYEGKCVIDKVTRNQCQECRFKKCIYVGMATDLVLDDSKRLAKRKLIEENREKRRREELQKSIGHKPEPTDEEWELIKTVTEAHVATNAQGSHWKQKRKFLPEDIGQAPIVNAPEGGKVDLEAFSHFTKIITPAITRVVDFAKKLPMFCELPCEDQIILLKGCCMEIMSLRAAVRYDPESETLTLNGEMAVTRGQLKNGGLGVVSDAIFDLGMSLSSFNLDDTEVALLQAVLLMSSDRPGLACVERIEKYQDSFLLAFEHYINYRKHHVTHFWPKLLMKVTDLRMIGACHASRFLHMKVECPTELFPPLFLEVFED
# Outline: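 TR-UAS-bla-GripTite HEK 293 cells in medium with 2% charcoal/dextran FBS, 0.1 mM NEAA and 1 mM sodium pyruvate were treated with titrated compounds for 18 hrs at 37 C. Beta-lactamase reporter was read with CCF4 dye (ex 405, em 460/530 nm); EC50 from Hill fits.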
# [11] = target: Voltage-gated inwardly rectifying potassium channel KCNH2 (Homo sapiens) (UniProt Q12809); test: qHTS Assay for Small Molecule Inhibitors of the Human hERG Channel Activity (AID 588834); conditions: U2OS BacMam hERG, FluxOR thallium flux fluorescence; series mostly up to 92.2 µM;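 also: top concentration of the series differs between compounds; lower thallium flux fluorescence means stronger hERG block; nearly all actives have a fitted effect of over 50% in size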
# Voltage-gated inwardly rectifying potassium channel KCNH2 (Homo sapiens), sequence (Q12809 whole entry, looked up): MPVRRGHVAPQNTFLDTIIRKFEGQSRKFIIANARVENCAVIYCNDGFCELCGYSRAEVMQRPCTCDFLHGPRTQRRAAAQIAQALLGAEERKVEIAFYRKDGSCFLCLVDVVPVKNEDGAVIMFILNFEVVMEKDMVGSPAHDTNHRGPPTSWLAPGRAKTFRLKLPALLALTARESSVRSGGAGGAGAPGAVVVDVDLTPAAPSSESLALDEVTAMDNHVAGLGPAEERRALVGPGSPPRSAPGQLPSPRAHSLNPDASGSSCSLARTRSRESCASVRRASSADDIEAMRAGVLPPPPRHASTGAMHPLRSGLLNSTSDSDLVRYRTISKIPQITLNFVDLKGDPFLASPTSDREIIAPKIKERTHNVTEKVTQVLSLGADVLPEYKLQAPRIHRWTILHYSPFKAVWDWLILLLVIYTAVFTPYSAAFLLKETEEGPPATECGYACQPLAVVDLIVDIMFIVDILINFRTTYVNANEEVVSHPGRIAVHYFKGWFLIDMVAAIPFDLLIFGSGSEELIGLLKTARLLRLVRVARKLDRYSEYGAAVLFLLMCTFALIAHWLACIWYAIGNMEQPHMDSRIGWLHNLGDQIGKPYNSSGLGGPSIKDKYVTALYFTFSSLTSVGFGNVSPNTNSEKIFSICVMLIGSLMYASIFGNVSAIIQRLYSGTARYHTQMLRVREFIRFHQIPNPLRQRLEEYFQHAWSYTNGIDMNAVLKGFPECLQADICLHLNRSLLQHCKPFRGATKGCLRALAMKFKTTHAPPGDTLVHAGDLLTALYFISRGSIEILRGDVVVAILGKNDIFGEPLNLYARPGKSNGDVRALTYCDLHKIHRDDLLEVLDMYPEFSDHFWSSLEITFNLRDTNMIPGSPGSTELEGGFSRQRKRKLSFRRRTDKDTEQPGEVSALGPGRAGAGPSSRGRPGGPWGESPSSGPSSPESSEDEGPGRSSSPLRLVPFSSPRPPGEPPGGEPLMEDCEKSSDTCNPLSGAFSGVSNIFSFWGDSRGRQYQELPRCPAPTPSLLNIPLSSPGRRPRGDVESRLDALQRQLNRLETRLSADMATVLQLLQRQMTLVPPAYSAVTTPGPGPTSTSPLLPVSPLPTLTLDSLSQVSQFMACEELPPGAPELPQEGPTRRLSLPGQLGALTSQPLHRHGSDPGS
# Outline: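 Thallium-flux (FluxOR) read-out on FDSS: fluorescence read 10 s before and 2 min after stimulation buffer. hERG-BacMam-transduced U2OS cells, compound exposure about 10 min. AC50 by standard Hill equation.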
# [12] = qHTS assay for small molecule activators of the p53 signaling pathway (AID 651743; active = well fitted activation curve with a large enough effect in the signal ratio, not every such curve was filed as active; the % refers to the signal ratio; also: potency is read from the fitted curve at half-maximal effect); conditions: HCT-116 p53RE-bla, beta-lactamase FRET ratio, 16 h; activation: stronger effect = higher value
# Outline: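 Agonist-mode quantitative HTS in HCT-116 cells carrying a p53-response-element beta-lactamase reporter; 16 h compound treatment at 37 C, then FRET substrate loading for 2 h at room temperature and fluorescence read.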
# [13] = qHTS assay for small molecule disruptors of the mitochondrial membrane potential - 1 hr assay (AID 651754; calls by dose curve; also: nearly all actives have a fitted effect of over 35% in size; also: potency is read from the fitted curve at half-maximal effect); conditions: series mostly up to 92.2 µM
# Outline: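 Mitochondrial potential in living HepG2 cells after 1 hr compound treatment at 37C was read with Mito-MPS dye added for a further 30 min. Red aggregate and green monomer fluorescence were measured; loss of potential leaves dye as cytoplasmic monomers.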
# [14] = target: Nuclear receptor ROR-gamma (Homo sapiens) (UniProt P51449); test: qHTS assay for small molecule antagonists of the retinoid-related orphan receptor gamma (ROR-gamma) signaling pathway (AID 651802); conditions: ROR-gamma antagonist cell reporter assay; series mostly up to 92.2 µM; also: nearly all actives have a fitted effect of over 60% in size; also: potency is read from the fitted curve at half-maximal effect
# Nuclear receptor ROR-gamma (Homo sapiens), sequence (P51449 whole entry, looked up): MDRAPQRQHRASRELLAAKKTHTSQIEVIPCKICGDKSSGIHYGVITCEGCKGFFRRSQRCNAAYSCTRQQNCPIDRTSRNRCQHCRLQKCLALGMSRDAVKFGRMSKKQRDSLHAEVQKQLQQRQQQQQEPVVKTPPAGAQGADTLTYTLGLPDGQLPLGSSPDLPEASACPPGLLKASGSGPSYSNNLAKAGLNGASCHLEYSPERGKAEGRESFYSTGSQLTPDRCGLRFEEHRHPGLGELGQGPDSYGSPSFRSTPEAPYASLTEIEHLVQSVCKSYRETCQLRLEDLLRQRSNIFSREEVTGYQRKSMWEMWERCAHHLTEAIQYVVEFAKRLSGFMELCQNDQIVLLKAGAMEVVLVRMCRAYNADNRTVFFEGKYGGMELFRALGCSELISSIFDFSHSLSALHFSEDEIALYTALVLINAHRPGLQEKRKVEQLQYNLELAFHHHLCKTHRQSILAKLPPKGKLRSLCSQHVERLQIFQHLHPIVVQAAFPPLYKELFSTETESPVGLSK
# Outline: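 Luminescence (One-Glo, 30 min RT) measured 16 h after compound addition and doxycycline induction at 37C. Reporter: RORE-luciferase under TET-inducible ROR-gamma in CHO cells.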
# [15] = qHTS assay for small molecule agonists of the antioxidant response element (ARE) signaling pathway measured by Nrf2-dependant transcriptional activity (AID 720636; active = well fitted curve in the direction sought with a large enough effect in the repeat runs; an effect the other way counts as inactive or inconclusive); conditions: ARE-luc HepG2, Nrf2 luciferase reporter, 16 h; series mostly up to 92.4 µM
# Outline: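 Quantitative HTS format in HepG2 cells stably expressing an ARE-luciferase reporter; 16 hr compound treatment at 37 C, luciferase signal detected with ONE-Glo.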
# [16] = qHTS assay for small molecule antagonists of the retinoid-related orphan receptor gamma (ROR-gamma) signaling pathway - cell viability counter screen (AID 720652; active = well fitted curve in the direction sought with a large enough effect in the repeat runs; an effect the other way counts as inactive or inconclusive;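 also: CHO reporter cells with doxycycline-induced ROR-gamma expression; compound exposure lasted 16 hr before ATP read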); conditions: RORgamma reporter cell line viability counter screen; series mostly up to 92.2 µM
# Outline: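 Cytotoxicity counter screen: intracellular ATP (CellTiter-Glo luminescence) measured in the doxycycline-induced CHO RORE-luciferase reporter line after 16 hr compound exposure at 37 C, 5% CO2.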
# [17] = qHTS assay for small molecule activators of the human pregnane X receptor (PXR) signaling pathway (AID 720659; call rule not given here); conditions: DPX-2 HepG2 CYP3A4-luciferase, 24 h; series mostly up to 92.3 µM
# [18] = target: Cytochrome P450 3A4 (Homo sapiens) (UniProt P08684); test: qHTS Assay for Inhibitors and Substrates of Cytochrome P450 3A4 (AID 884); conditions: recombinant CYP3A4, Luciferin-PPXE luminescence; series mostly up to 57.1 µM; also: nearly all actives have a fitted effect of over 50% in size
# Cytochrome P450 3A4 (Homo sapiens), sequence (P08684 whole entry, looked up): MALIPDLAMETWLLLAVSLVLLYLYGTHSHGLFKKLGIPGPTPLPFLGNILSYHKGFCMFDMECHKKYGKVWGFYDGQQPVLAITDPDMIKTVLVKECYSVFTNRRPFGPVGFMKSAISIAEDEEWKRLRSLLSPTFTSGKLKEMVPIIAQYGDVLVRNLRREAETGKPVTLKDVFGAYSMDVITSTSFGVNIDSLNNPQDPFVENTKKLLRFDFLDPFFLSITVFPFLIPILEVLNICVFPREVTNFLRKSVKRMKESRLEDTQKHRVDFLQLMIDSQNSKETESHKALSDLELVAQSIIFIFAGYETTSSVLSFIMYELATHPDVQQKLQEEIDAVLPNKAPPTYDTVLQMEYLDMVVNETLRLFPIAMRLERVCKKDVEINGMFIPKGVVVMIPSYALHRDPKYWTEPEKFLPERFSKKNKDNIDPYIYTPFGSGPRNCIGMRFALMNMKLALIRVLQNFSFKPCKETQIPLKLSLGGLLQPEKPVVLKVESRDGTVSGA
# Outline: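 Luminescent readout of luciferin produced by CYP3A4 (20 nM) dealkylation of Luciferin-PPXE, 25 uM (its KM). NADPH-driven reaction ran 60 min at RT after 10 min compound preincubation; data scaled to 57 uM ketoconazole as 100% inhibition.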
# [19] = target: Glucocorticoid receptor (Homo sapiens) (UniProt P04150); test: qHTS assay for small molecule agonists of glucocorticoid receptor signaling (AID 588532; active = well fitted curve in the direction sought with a large enough effect in the signal ratio, with a control signal flat; the % refers to the signal ratio); conditions: HeLa MMTV-bla, beta-lactamase ratio, agonist, 18 h; stronger effect = higher value; percent of dexamethasone control, DMSO zero
# Glucocorticoid receptor (Homo sapiens), sequence (P04150 whole entry, looked up): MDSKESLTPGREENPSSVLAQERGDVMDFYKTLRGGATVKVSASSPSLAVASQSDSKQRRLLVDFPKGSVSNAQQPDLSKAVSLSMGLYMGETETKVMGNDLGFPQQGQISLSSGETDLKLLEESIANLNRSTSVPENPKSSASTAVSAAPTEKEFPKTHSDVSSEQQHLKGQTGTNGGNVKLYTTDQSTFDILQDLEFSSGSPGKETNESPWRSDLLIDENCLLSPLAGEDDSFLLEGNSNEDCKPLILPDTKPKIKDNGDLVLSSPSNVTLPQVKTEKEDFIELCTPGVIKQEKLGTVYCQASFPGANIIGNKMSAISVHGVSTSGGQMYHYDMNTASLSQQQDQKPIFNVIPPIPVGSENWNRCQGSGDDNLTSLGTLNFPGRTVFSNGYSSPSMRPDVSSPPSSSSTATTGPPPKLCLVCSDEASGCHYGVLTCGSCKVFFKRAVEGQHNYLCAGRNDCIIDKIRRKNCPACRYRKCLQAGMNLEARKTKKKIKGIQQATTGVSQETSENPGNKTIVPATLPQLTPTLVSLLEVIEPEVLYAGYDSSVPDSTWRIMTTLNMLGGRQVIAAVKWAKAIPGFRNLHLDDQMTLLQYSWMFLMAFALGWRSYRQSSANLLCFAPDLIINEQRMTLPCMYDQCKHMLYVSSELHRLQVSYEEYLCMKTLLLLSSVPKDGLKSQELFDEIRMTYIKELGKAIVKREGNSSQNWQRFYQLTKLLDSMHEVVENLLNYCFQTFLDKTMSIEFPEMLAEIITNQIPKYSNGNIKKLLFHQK
# Outline: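 Stimulation of a glucocorticoid response element-driven beta-lactamase gene was measured in HeLa cells. Responses were scaled between DMSO basal and 0.1 uM dexamethasone, then fitted for half-maximal stimulation.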
# [20] = qHTS assay for small molecule activators of the nuclear factor-kappa B (NF-kB) signaling pathway (AID 651749; active = well fitted activation curve with a large enough effect in the signal ratio; the % refers to the signal ratio); conditions: NF-kB-bla ME-180 cells, beta-lactamase FRET ratio, 16 h; stronger effect = higher value
# Outline: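 Human ME-180 cervical cells with an NF-kB-bla construct; compounds added via 23 nL pin transfer, DMSO as vehicle; incubation 16 hr. Reporter activity measured by FRET disruption.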
smiles,measurement,setting,value
CC(=O)OCc1ccc2c(c1)OCO2,Potency,[1],> 92 µM (inactive)
same,Potency,[2],> 92 µM (inactive)
same,Potency,[3],> 92 µM (inactive)
same,Potency,[4],inactive
same,Potency,[5],inactive
same,Potency,[6],inactive
same,Potency,[7],inactive
same,Potency,[8],inactive
same,max response,[9],17.8%
same,Potency,[10],inactive
same,Potency,[11],inactive
same,activation,[12],-2.61% (inactive)
same,Potency,[13],inactive
same,Potency,[14],inactive
same,Potency,[15],inactive
same,Potency,[16],inactive
same,outcome,[17],inactive
Nc1cc([N+](=O)[O-])ccc1O,Potency,[1],> 92 µM (inactive)
same,Potency,[2],> 92 µM (inactive)
same,Potency,[3],> 92 µM (inactive)
same,Potency,[4],inactive
same,Potency,[18],inactive
same,Potency,[5],inactive
same,Potency,[6],inactive
same,Potency,[7],inactive
same,activation,[19],-3.65% (inactive) and -4.48% (inactive)
same,Potency,[8],inactive
same,max response,[9],-3.91% and 2.48%
same,Potency,[10],inactive
same,Potency,[11],inactive
same,activation,[12],-1.58% (inactive) and -3.77% (inactive)
same,activation,[20],-0.245% (inactive) and -0.938% (inactive)
same,Potency,[13],29.8 µM (active)
same,Potency,[14],23.7 µM (active)
same,Potency,[16],inactive
same,outcome,[17],inactive
CC(C)S,Potency,[1],> 92 µM (inactive)
same,Potency,[2],> 92 µM (inactive)
same,Potency,[3],> 92 µM (inactive)
same,Potency,[4],inactive
same,Potency,[18],inactive
same,Potency,[5],inactive
same,Potency,[6],inactive
same,Potency,[7],inactive
same,activation,[19],2.41% (inactive)
same,Potency,[8],inactive
same,max response,[9],-9.69%
same,Potency,[10],inactive
same,Potency,[11],inactive
same,activation,[12],-1.26% (inactive)
same,activation,[20],-0.169% (inactive)
same,Potency,[13],inactive
same,Potency,[15],inactive
same,Potency,[16],inactive
same,outcome,[17],inactive
C[C@@H]1CC2(OC(O)[C@]3(C)O[C@H]23)O[C@H]2C[C@@]3(C)[C@@H]4CC[C@H]5C(C)(C)C(O[C@@H]6OC[C@@H](O)[C@H](O)[C@H]6O)CC[C@@]56C[C@@]46CC[C@]3(C)[C@@H]12 (some centres undefined),Potency,[1],41.2 µM (inactive)
same,Potency,[3],> 92 µM (inactive)
same,Potency,[18],inactive
same,Potency,[6],inactive
same,activation,[19],1.76% (inactive)
same,Potency,[11],inactive
same,activation,[12],-3.37% (inactive)
same,activation,[20],-2.65% (inactive)
same,Potency,[14],33.5 µM (active)
same,Potency,[15],inactive
same,outcome,[17],inactive
CCN(CC)c1ccc2c(C)cc(=O)oc2c1,Potency,[1],> 92 µM (inactive)
same,Potency,[2],> 92 µM (inactive)
same,Potency,[3],> 92 µM (inactive)
same,Potency,[4],inactive
same,Potency,[6],inactive
same,Potency,[7],inactive
same,Potency,[8],44.7 µM (active)
same,Potency,[10],22.4 µM (active)
same,Potency,[11],inactive
same,Potency,[12],39.8 µM (active)
same,Potency,[14],inactive
same,Potency,[15],inactive
same,Potency,[16],inactive
C=C1CC[C@H](O)C/C1=C/C=C1\CCC[C@]2(C)[C@@H]([C@H](C)CCCC(C)C)CC[C@@H]12,Potency,[1],27.5 µM (active)
same,Potency,[3],47.1 µM (active)
same,Potency,[4],31.6 µM (active)
same,Potency,[5],31.6 µM (active)
same,Potency,[6],39.8 µM (active)
same,Potency,[7],39.8 µM (active)
same,activation,[19],-3.67% (inactive)
same,Potency,[10],inactive
same,Potency,[11],inactive
same,activation,[20],1.86% (inactive)
same,Potency,[13],inactive
Cc1ccc(S(N)(=O)=O)cc1,Potency,[1],> 92 µM (inactive)
same,Potency,[2],> 92 µM (inactive)
same,Potency,[3],> 92 µM (inactive)
same,Potency,[4],inactive
same,Potency,[18],inactive
same,Potency,[5],inactive
same,Potency,[6],inactive
same,Potency,[7],inactive
same,activation,[19],1.06% (inactive) and -7.61% (inactive)
same,Potency,[8],inactive
same,max response,[9],-3.23% and -4.03%
same,Potency,[10],inactive
same,Potency,[11],inactive
same,activation,[12],-4.8% (inactive) and 0.0231% (inactive)
same,activation,[20],1.55% (inactive) and -0.345% (inactive)
same,Potency,[13],inactive
same,Potency,[15],inactive
same,Potency,[16],inactive
same,outcome,[17],inactive

# From PubChem BioAssay (NCATS)
